Here are results for eight molecules from PubChem BioAssay (NCI).

SMILES strings stand for the structures. This is part of a sample that, as a whole, favours compounds with a hit. Of some 83,000 tested, about 20% had one in any assay.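 96-well plates, one dose, 48 hours. Percent growth reported; active if below 10.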 A number with no mark means an inactive call. Active and inactive are the calls of the source.

Test systems include SR leukemia; OVCAR-8 ovarian; OVCAR-5 ovarian; OVCAR-4 ovarian; SK-OV-3 ovarian; IGROV1 ovarian; OVCAR-3 ovarian; HS 578T breast; T-47D breast; BT-549 breast; SW-620 colon; MCF7 breast; HCT-116 colon; HCC-2998 colon; KM12 colon; NCI/ADR-RES ovarian; RPMI-8226 leukemia; MDA-MB-435 melanoma.
Holding throughout (test): NCI-60 one-dose screen, 48 h (100 = growth as untreated, 0 = no growth, -100 = all killed)
Common to all, as to conditions: 10 µM unless noted

As to `CCN(CC)Cc1c(-c2cccc(OC(F)(F)F)c2)[nH]c2ccc(N3CCCC3)cc2c1=O`, the growth in the test on SR leukemia was 91.4%; with OVCAR-8 ovarian, 96.2%; with OVCAR-5 ovarian, 92.5%; with OVCAR-4 ovarian, 101%; in the test with SK-OV-3 ovarian, 111%; in the test on IGROV1 ovarian, 79.6%. The growth is 104% in the test on OVCAR-3 ovarian; 87.3% in the test on HS 578T breast; 103% in the test on T-47D breast; 87.7% in the test on BT-549 breast; 92.3% with SW-620 colon; 78.4% in the test on MCF7 breast. Also, the growth was 101% with HCT-116 colon, 87% in the test with HCC-2998 colon and 95.9% with KM12 colon.

Take `CCNCc1c(-c2cccc(OC(F)(F)F)c2)[nH]c2ccc(N3CCCC3)cc2c1=O`: the growth in the test with SR leukemia was 9.06% (active); in the test with OVCAR-8 ovarian it was 22.5%; with OVCAR-5 ovarian, 24.5%; with OVCAR-4 ovarian it was 49.8%; with SK-OV-3 ovarian, 34.2%; with IGROV1 ovarian it was 22.6%. Besides, the growth in the test with OVCAR-3 ovarian was -6.81% (active); with HS 578T breast it was 8.12% (active); in the test with NCI/ADR-RES ovarian, 9.42% (active); with T-47D breast, 28.9%; in the test with BT-549 breast, 50.6%; with SW-620 colon it was 16.8%. The growth in the test on MCF7 breast is 11.4%; in the test on HCT-116 colon, 11.2%; with HCC-2998 colon, -27.7% (active); in the test on KM12 colon it was 14.8%.

As to `COC(=O)Nc1ccc(-c2nc(-c3cccc(O)c3)c(-c3ccnc(Br)c3)[nH]2)cc1`, the growth was 32.7% in the test on SR leukemia; 35.6% with OVCAR-8 ovarian; 92.9% in the test on OVCAR-5 ovarian; 45.5% in the test with OVCAR-4 ovarian; 79.3% in the test on SK-OV-3 ovarian; 65.7% in the test with IGROV1 ovarian. Also, the growth with OVCAR-3 ovarian was 50.8%; in the test on HS 578T breast, 27.7%; with NCI/ADR-RES ovarian, 76.1%; in the test on T-47D breast it was 34.7%; in the test on BT-549 breast it was 66.1%; with SW-620 colon, 70.3%. Moreover, the growth in the test with MCF7 breast was 14.6%; in the test with HCT-116 colon, 49.7%; in the test on HCC-2998 colon, 84.7%; in the test on KM12 colon it was 50.7%.

Regarding `CC(=O)Nc1ccc(NC(=O)Nc2cccc(-c3nc(-c4ccc(NC(=O)c5cccnc5)cc4Cl)no3)c2)cc1C(F)(F)F`, the growth in the test on SR leukemia is -25.1% (active); with OVCAR-8 ovarian, -9.07% (active); in the test on OVCAR-5 ovarian, -49.4% (active); in the test on OVCAR-4 ovarian, -53.7% (active); with SK-OV-3 ovarian, -57.9% (active); in the test on IGROV1 ovarian it was -54% (active). Further, the growth in the test with OVCAR-3 ovarian is -63.7% (active); in the test with HS 578T breast, -22.9% (active); in the test on NCI/ADR-RES ovarian, 69.2%; with T-47D breast, -43.7% (active); in the test with BT-549 breast it was -29.9% (active); in the test with SW-620 colon it was -62.8% (active). The growth in the test on MCF7 breast was -61.3% (active); with HCT-116 colon, -47.4% (active); with HCC-2998 colon, -77.6% (active); with KM12 colon, -46.2% (active).

For `CC[C@@](C)(NC(=O)C(C)(C)NC(=O)[C@@H](NC(=O)[C@@H]1CCCN1C(=O)C(C)(C)NC(=O)[C@H](CC(C)C)NC(=O)CNC(=O)C(C)(C)NC(=O)[C@@H](NC(=O)C(C)(C)NC(=O)[C@H](CCC(N)=O)NC(=O)[C@H](C)NC(=O)C(C)(C)NC(=O)[C@H](C)NC(=O)C(C)(C)NC(=O)[C@H](C)NC(=O)C(C)(C)NC(C)=O)C(C)C)C(C)C)C(=O)N[C@@H](CCC(N)=O)C(=O)N[C@@H](CCC(N)=O)C(=O)N[C@H](CO)CC1CCCCC1`, the growth with RPMI-8226 leukemia is -16.2% [5 µM] (active); in the test with OVCAR-8 ovarian, 87.7% [5 µM]; in the test on OVCAR-5 ovarian, 19.9% [5 µM]; in the test on OVCAR-4 ovarian, 58% [5 µM]; in the test on SK-OV-3 ovarian it was 18.5% [5 µM]; in the test on IGROV1 ovarian, 42.1% [5 µM]. For the same molecule, the growth is 19.2% [5 µM] in the test with OVCAR-3 ovarian; 46.6% [5 µM] in the test on HS 578T breast; 101% [5 µM] with NCI/ADR-RES ovarian; 12.2% [5 µM] in the test on T-47D breast; -74.3% [5 µM] (active) in the test on BT-549 breast; 12.4% [5 µM] in the test on MDA-MB-435 melanoma. Moreover, the growth in the test with SW-620 colon is 49.1% [5 µM]; in the test on MCF7 breast, 8.62% [5 µM] (active); in the test with HCT-116 colon it was 12.4% [5 µM]; in the test on HCC-2998 colon, 28.9% [5 µM]; with KM12 colon it was 34.8% [5 µM].

As to `COC(=O)c1c(C(=O)OC)c2n(CC(=O)Nc3cccc4cccnc34)c3ccccc3n2c1C(=O)c1ccc(C)cc1`, the growth with SR leukemia was 122%; with OVCAR-8 ovarian, 92.4%; with OVCAR-5 ovarian, 102%; with OVCAR-4 ovarian, 99.8%; in the test on SK-OV-3 ovarian, 119%; with IGROV1 ovarian, 97.6%. Moreover, the growth in the test with OVCAR-3 ovarian was 114%; with HS 578T breast, 111%; in the test with NCI/ADR-RES ovarian, 96%; in the test on T-47D breast it was 83.4%; in the test on BT-549 breast, 110%; in the test on SW-620 colon, 95.1%. Also, the growth with MCF7 breast was 93.4%; in the test with HCT-116 colon it was 49.5%; in the test with HCC-2998 colon, 103%; in the test on KM12 colon, 109%.

`O=C1/C(=C/c2ccccc2[N+](=O)[O-])Oc2ccc(O)cc21`: the growth is 2.82% (active) in the test on SR leukemia; 20.7% in the test on OVCAR-8 ovarian; 38.2% with OVCAR-5 ovarian; 34.8% with OVCAR-4 ovarian; 84% with SK-OV-3 ovarian; 33.5% with IGROV1 ovarian. Further, the growth with OVCAR-3 ovarian is -18.9% (active); in the test on HS 578T breast it was 53.6%; in the test with NCI/ADR-RES ovarian, 49%; in the test with T-47D breast, 44.2%; in the test on BT-549 breast, 49.9%; in the test on SW-620 colon, -14.7% (active). Moreover, the growth in the test on MCF7 breast is 6.93% (active); in the test with HCT-116 colon, -20.5% (active); in the test with HCC-2998 colon, 73.3%; in the test on KM12 colon, 64.2%.

Regarding `CN(C)C(=O)c1ccccc1-n1cnc2ccccc2c1=O`, the growth in the test with SR leukemia is 103%; with OVCAR-8 ovarian, 103%; in the test with OVCAR-5 ovarian it was 104%; in the test with OVCAR-4 ovarian, 106%; in the test on IGROV1 ovarian it was 99.9%; in the test with OVCAR-3 ovarian, 110%. Besides, the growth in the test on HS 578T breast is 108%; with NCI/ADR-RES ovarian it was 102%; in the test on T-47D breast, 99.2%; in the test with BT-549 breast, 117%; with MDA-MB-435 melanoma, 95%; with SW-620 colon, 102%. Moreover, the growth in the test with MCF7 breast is 96.4%; in the test with HCT-116 colon, 100%; in the test on HCC-2998 colon, 99.9%; in the test with KM12 colon, 101%.
